Experimental data published in PubChem BioAssay AID1159580 (chemical genetic matrix, 2015).
Among all 5,500 compounds or so, about 2,000 (36%) were called active. Roughly 18% stayed inconclusive and do not appear here. No stated cut-off is given here; in the data, active means normalized growth mostly below about 0.91 (no sharp cut-off); inconclusive means no clear call, values can overlap the other calls; inactive means mostly above about 0.92. Some of the results follow.

Test: chemical genetic growth profiling, strain panel (AID 1159580);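 further: tested at 20 µM; growth read once vehicle control cultures reached saturation at 30 °C; 1 = growth at the plate median or of vehicle wells; lower values mean less growth of the strain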
Conditions: growth OD

Measured: normalized growth

CC(=O)NC(C(=O)O)C(C)(C)SN=O (centres undefined)
inactive: S. cerevisiae deletion strains, locus YJR043C, strain POL32, active compounds read low 0.995 | S. cerevisiae deletion strains, locus YJR075W, strain HOC1, active compounds read low 1.03 | S. cerevisiae deletion strains, locus YKL009W, strain mrt4, active compounds read low 0.957 | S. cerevisiae deletion strains, locus YKL068W, active compounds read low 0.99 | S. cerevisiae deletion strains, locus YKL085W, strain MDH1 (second series), active compounds read low 0.987 | S. cerevisiae deletion strains, locus YKL085W, strain MDH1, active compounds read low 0.987 | S. cerevisiae deletion strains, locus YKL160W, strain elf1, active compounds read low 0.996 | S. cerevisiae deletion strains, locus YKL190W, strain CNB1, active compounds read low 1.01 | S. cerevisiae deletion strains, locus YKR001C, strain vps1, active compounds read low 1 | S. cerevisiae deletion strains, locus YKR026C, strain gcn3, active compounds read low 0.989 | S. cerevisiae deletion strains, locus YKR091W, strain srl3, active compounds read low 0.986 | S. cerevisiae deletion strains, locus YLL001W, strain dnm1, active compounds read low 1 | S. cerevisiae deletion strains, locus YLL026W, active compounds read low 1 | S. cerevisiae deletion strains, locus YLL041C, strain sdh2, active compounds read low 0.99 | S. cerevisiae deletion strains, locus YLR027C, strain aat2, active compounds read low 1 | S. cerevisiae deletion strains, locus YLR039C, strain RIC1, active compounds read low 1 | S. cerevisiae deletion strains, locus YLR058C, strain SHM2, active compounds read low 1.01 | S. cerevisiae deletion strains, locus YLR102C, strain apc9, active compounds read low 0.993 | S. cerevisiae deletion strains, locus YLR221C, strain rsa3, active compounds read low 1 | S. cerevisiae deletion strains, locus YLR258W, strain gsy2, active compounds read low 0.994 | S. cerevisiae deletion strains, locus YLR262C, strain YPT6 (second series), active compounds read low 1.02 | S. cerevisiae deletion strains, locus YLR262C, strain YPT6, active compounds read low 1.01 | S. cerevisiae deletion strains, locus YLR268W, strain sec22, active compounds read low 1 | S. cerevisiae deletion strains, locus YLR320W, strain mms22, active compounds read low 0.972 | S. cerevisiae deletion strains, locus YLR330W, strain CHS5, active compounds read low 0.994 | S. cerevisiae deletion strains, locus YLR342W, strain FKS1 (second series), active compounds read low 1.01 | S. cerevisiae deletion strains, locus YLR342W, strain FKS1, active compounds read low 1.01 | S. cerevisiae deletion strains, locus YLR357W, strain rsc2, active compounds read low 0.989 | S. cerevisiae deletion strains, locus YLR370C, strain arc18, active compounds read low 0.991 | S. cerevisiae deletion strains, locus YLR371W, strain rom2, active compounds read low 0.984 | S. cerevisiae deletion strains, locus YLR384C, strain iki3, active compounds read low 0.974 | S. cerevisiae deletion strains, locus YLR418C, strain cdc73, active compounds read low 1.06 | S. cerevisiae deletion strains, locus YML016C, strain PPZ1, active compounds read low 1.01 | S. cerevisiae deletion strains, locus YML032C, strain rad52, active compounds read low 0.979 | S. cerevisiae deletion strains, locus YML120C, strain ndi1, active compounds read low 1 | S. cerevisiae deletion strains, locus YML124C, strain tub3, active compounds read low 0.993 | S. cerevisiae deletion strains, locus YMR058W, strain fet3, active compounds read low 0.993 | S. cerevisiae deletion strains, locus YMR078C, strain ctf18, active compounds read low 0.982 | S. cerevisiae deletion strains, locus YMR125W, strain sto1, active compounds read low 0.98 | S. cerevisiae deletion strains, locus YMR129W, active compounds read low 0.993 | S. cerevisiae deletion strains, locus YMR205C, strain PFK2, active compounds read low 1.01 | S. cerevisiae deletion strains, locus YMR223W, strain ubp8, active compounds read low 0.995 | S. cerevisiae deletion strains, locus YMR231W, strain pep5, active compounds read low 0.979 | S. cerevisiae deletion strains, locus YMR263W, strain SAP30, active compounds read low 1.03 | S. cerevisiae deletion strains, locus YMR307W, strain GAS1, active compounds read low 0.995 | S. cerevisiae deletion strains, locus YNL067W, strain RPL9B, active compounds read low 1.02 | S. cerevisiae deletion strains, locus YNL071W, strain lat1, active compounds read low 0.989 | S. cerevisiae deletion strains, locus YNL128W, strain TEP1, active compounds read low 1.03 | S. cerevisiae deletion strains, locus YNL153C, strain GIM3, active compounds read low 1.01 | S. cerevisiae deletion strains, locus YNL209W, strain ssb2, active compounds read low 0.993 | S. cerevisiae deletion strains, locus YNL233W, strain BNI4, active compounds read low 1.01 | S. cerevisiae deletion strains, locus YNL248C, strain rpa49, active compounds read low 0.994 | S. cerevisiae deletion strains, locus YNL250W, strain rad50, active compounds read low 0.989 | S. cerevisiae deletion strains, locus YNL271C, strain bni1, active compounds read low 1 | S. cerevisiae deletion strains, locus YNL298W, strain CLA4, active compounds read low 0.983 | S. cerevisiae deletion strains, locus YNL307C, strain MCK1, active compounds read low 1.01 | S. cerevisiae deletion strains, locus YNL322C, strain KRE1 (second series), active compounds read low 0.997 | S. cerevisiae deletion strains, locus YNL322C, strain KRE1, active compounds read low 1.01 | S. cerevisiae deletion strains, locus YNR049C, strain mso1, active compounds read low 0.981 | S. cerevisiae deletion strains, locus YNR052C, strain pop2, active compounds read low 0.991 | S. cerevisiae deletion strains, locus YOL006C, strain TOP1, active compounds read low 1.09 | S. cerevisiae deletion strains, locus YOL012C, strain htz1 0.758 | S. cerevisiae deletion strains, locus YOL147C, strain pex11, active compounds read low 0.995 | S. cerevisiae deletion strains, locus YOR001W, strain rrp6, active compounds read low 0.971 | S. cerevisiae deletion strains, locus YOR061W, strain CKA2, active compounds read low 1.01 | S. cerevisiae deletion strains, locus YOR069W, strain VPS5, active compounds read low 1 | S. cerevisiae deletion strains, locus YOR070C, strain gyp1, active compounds read low 0.979 | S. cerevisiae deletion strains, locus YOR080W, strain dia2, active compounds read low 0.994 | S. cerevisiae deletion strains, locus YOR083W, strain WHI5, active compounds read low 1 | S. cerevisiae deletion strains, locus YOR106W, strain vam3, active compounds read low 0.999 | S. cerevisiae deletion strains, locus YOR136W, strain idh2, active compounds read low 0.984 | S. cerevisiae deletion strains, locus YOR144C, strain elg1, active compounds read low 0.989 | S. cerevisiae deletion strains, locus YOR184W, strain ser1, active compounds read low 0.978 | S. cerevisiae deletion strains, locus YOR265W, strain rbl2, active compounds read low 0.991 | S. cerevisiae deletion strains, locus YOR270C, strain vph1, active compounds read low 0.982 | S. cerevisiae deletion strains, locus YOR290C, strain snf2, active compounds read low 0.981 | S. cerevisiae deletion strains, locus YOR316C, strain cot1, active compounds read low 0.989 | S. cerevisiae deletion strains, locus YPL051W, strain arl3, active compounds read low 0.987 | S. cerevisiae deletion strains, locus YPL055C, strain LGE1, active compounds read low 1.04 | S. cerevisiae deletion strains, locus YPL078C, strain atp4, active compounds read low 0.988 | S. cerevisiae deletion strains, locus YPL106C, strain sse1, active compounds read low 0.97 | S. cerevisiae deletion strains, locus YPL240C, strain hsp82, active compounds read low 0.999 | S. cerevisiae deletion strains, locus YPL241C, strain CIN2, active compounds read low 1.01 | S. cerevisiae deletion strains, locus YPR119W, strain clb2, active compounds read low 0.998 | S. cerevisiae deletion strains, locus YPR141C, strain kar3, active compounds read low 0.995 | S. cerevisiae deletion strains, locus YPR163C, strain tif3, active compounds read low 0.986 | S. cerevisiae deletion strains, locus YPR167C, strain met16, active compounds read low 1 | S. cerevisiae deletion strains, strain wtn01, active compounds read low 1.01 | S. cerevisiae strains, strain wild type, active compounds read low 0.999
